Assay outcomes from PubChem.
Hits are enriched below; roughly 7.3% of the tested compounds scored in any of these assays.
KinaseGlo FLuc – Counterscreen for Luciferase (Kinase-Glo TM) Inhibition; actives 0.28% (n = 200,000); Kinase-Glo luciferase, ATP luminescence, 8 min; Potency, µM (highest dose often 38.3 µM), actives largely listed as inhibitors; note: nearly all actives have a fitted effect of over 60% in size
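Recombinant Kinase-Glo luciferase, 10 uM ATP (linear range), luciferin; imidazole pH 7.2 / KCl / MgCl2 / Tween / BSA buffer; 8 min RT; luminescence.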
NPC1 prom act – qHTS Assay for NPC1 Promoter Activators; Potency, µM (series often up to 9.22 µM), most hits filed as activators; Huh7 NPC1 promoter luciferase reporter, 24 h; actives 2.4% (n = 320,000); note: nearly all actives have a fitted effect of over 60% in size
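Readout is luciferase luminescence, reflecting NPC1 promoter activation in stably transfected Huh7 cells after 24 h compound exposure at 37 °C in reduced-serum medium with 10% FBS.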
FLuc counter – qHTS profiling assay for firefly luciferase inhibitor/activator using purifed enzyme and Km concentrations of substrates (counterscreen for miR-21 project). Luciferin 4-monooxygenase (Photinus pyralis), P08659. purified FLuc, Km substrates, luminescence inhibition. Potency, µM (titrated, usually from 57.5 µM), actives largely listed as inhibitors. actives 6.9% (n = 360,000); note: nearly all actives have a fitted effect of over 55% in size
Target sequence (P08659 whole entry, looked up): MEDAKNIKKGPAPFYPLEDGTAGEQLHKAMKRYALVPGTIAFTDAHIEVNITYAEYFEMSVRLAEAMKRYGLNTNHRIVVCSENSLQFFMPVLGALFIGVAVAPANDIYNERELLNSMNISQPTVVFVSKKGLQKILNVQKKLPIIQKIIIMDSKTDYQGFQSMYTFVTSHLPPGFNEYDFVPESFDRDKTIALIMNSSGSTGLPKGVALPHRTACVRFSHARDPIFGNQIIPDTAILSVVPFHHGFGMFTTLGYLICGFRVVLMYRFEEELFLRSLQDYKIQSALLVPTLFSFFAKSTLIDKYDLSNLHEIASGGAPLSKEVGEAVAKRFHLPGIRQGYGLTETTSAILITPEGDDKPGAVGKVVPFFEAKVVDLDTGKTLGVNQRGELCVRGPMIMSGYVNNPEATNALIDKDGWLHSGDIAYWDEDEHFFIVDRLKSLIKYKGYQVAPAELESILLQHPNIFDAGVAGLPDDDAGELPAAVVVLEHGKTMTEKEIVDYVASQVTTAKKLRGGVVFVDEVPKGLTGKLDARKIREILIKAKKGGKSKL
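Biochemical qHTS of compounds, final roughly 60 µM downward over six points, against 10 nM purified firefly luciferase using Km concentrations of substrates (10 uM D-luciferin, 10 uM ATP) in Tris acetate pH 7.5 buffer; luminescence output.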
ELG1 genotox – qHTS screen for small molecules that induce genotoxicity in human embryonic kidney (HEK293T) cells expressing luciferase-tagged ELG1; HEK293T ELG1-luciferase reporter, luminescence, 16 h; Potency, µM (series often up to 46 µM), usual class: activators; actives 1.3% (n = 330,000); AID 504466, 2011; note: nearly all actives have a fitted effect of over 60% in size
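ELG1-luciferase HEK293T cells, 2,000/well; compound pinned in; 16 hr, 37 °C, 5% CO2; ONE-Glo, 30 min RT; luminescence on CCD imager.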
Rab9 prom act – qHTS Assay for Rab9 Promoter Activators. Huh7 Rab9 promoter-luciferase reporter, luminescence, 24 h. Potency, µM (top dose mostly 9.22 µM), hits mostly activators. AID 485297, 2010. actives 2.8% (n = 320,000); note: nearly all actives have a fitted effect of over 60% in size
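Huh7 reporter line, Rab9 promoter upstream of luciferase. Compound exposure 24 h at 37 °C in reduced-serum medium with 10% FBS. Read-out: luminescence.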
SMN2 splice enh – qHTS Assay for Enhancers of SMN2 Splice Variant Expression | HEK293 SMN2-luciferase splicing reporter, luminescence, 30-36 h | Potency, µM (doses to about 46.1 µM), most hits filed as activators | actives 2.8% (n = 210,000) | AID 1458, 2008; note: nearly all actives have a fitted effect of over 55% in size
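HEK293 cells carry an SMN2 […]–luciferase reporter in which exon 7 inclusion puts luciferase in frame. Cells were plated 10-12 h before compound addition, then incubated 30-36 h at 37C. ONE-Glo luminescence was read; sodium butyrate at 4.5 mM final served as control.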
Each line names hits and unclear results; the compound was inactive in the other large screens. Calls come from the whole dose curve; as a rule, active = well fitted curve in the direction sought with a large enough effect; inconclusive = small, poorly fitted or top-dose-only effect, or another doubt; inactive = no such curve, though single readings can be large; an effect the other way counts as inactive or inconclusive.

COc1cc(/C=N/Nc2ncnc3sc4c(c23)CCC4)ccc1O	FLuc counter 2.4µM, ELG1 genotox inconclusive
CCOc1ccc(C(=O)NCC(=O)Nc2cc(C)ccn2)cc1OCC	FLuc counter inconclusive (no result: KinaseGlo FLuc, SMN2 splice enh)
O=C(O)c1ccc2c(c1)C(=O)N([C@H](Cc1c[nH]c3ccccc13)C(=O)O)C2=O	none (no result: KinaseGlo FLuc, ELG1 genotox, SMN2 splice enh)
COc1ccc(NC(=O)C2CCC(CNS(=O)(=O)c3cccc4nsnc34)CC2)cc1OC (stereo not given)	none (no result: KinaseGlo FLuc, NPC1 prom act, ELG1 genotox, Rab9 prom act)
CCCN(CCC)C(=O)C1CCN(c2cc(C)nc3c(-c4ccc(Cl)cc4)c(C)nn23)CC1	none (no result: KinaseGlo FLuc, NPC1 prom act, ELG1 genotox, Rab9 prom act)
OCC1CCCN(C(=S)Nc2ccc(Oc3ccccc3)cc2)C1 (stereo not given)	NPC1 prom act inconclusive, FLuc counter 13µM, Rab9 prom act 1.8µM (no result: SMN2 splice enh)
C/C(=N\Nc1cccc(C(=O)O)c1)c1cc2ccccc2o1	NPC1 prom act inconclusive, FLuc counter 11µM, ELG1 genotox inconclusive, Rab9 prom act 2.2µM, SMN2 splice enh 11µM
CC(C)(C)c1ccc(-c2nnc(SCC(=O)O)n2N)cc1	FLuc counter 11µM
CC(=O)N1c2ccc(S(=O)(=O)NCC3CCC(C(=O)Nc4cccc(C)c4C)CC3)cc2CC1C (stereo not given)	none (no result: KinaseGlo FLuc, NPC1 prom act, ELG1 genotox, Rab9 prom act, SMN2 splice enh)
Cc1ccccc1C(=O)NCc1nc2cccnc2n1Cc1ccccc1	none (no result: KinaseGlo FLuc, NPC1 prom act, ELG1 genotox, Rab9 prom act, SMN2 splice enh)
Nc1nc(-c2ccc(Br)cc2)cs1	NPC1 prom act inconclusive, FLuc counter 19µM, ELG1 genotox inconclusive, Rab9 prom act inconclusive, SMN2 splice enh inconclusive
Cc1oc2c(cc(NS(=O)(=O)c3ccc(F)cc3)c3ccccc32)c1C(=O)OCc1ccccc1	none (no result: KinaseGlo FLuc, NPC1 prom act, ELG1 genotox, Rab9 prom act)
CCOc1ccc2nc(Cl)c(C3CC(c4ccc(C)cc4)=NN3C(=O)CCCC(=O)O)cc2c1 (stereo not given)	none (no result: KinaseGlo FLuc, NPC1 prom act, ELG1 genotox, Rab9 prom act)
O=C(COC(=O)c1cc(=O)[nH]c2ccccc12)c1ccccc1	FLuc counter 2.7µM
O=C(N/N=C/c1cc2c(cc1Cl)OCO2)c1ccc2c(c1)OCCO2	FLuc counter 7.6µM (no result: KinaseGlo FLuc, SMN2 splice enh)
O=C(Nc1ccccc1)Nc1cccc(Cl)c1	NPC1 prom act inconclusive, FLuc counter 9.5µM, ELG1 genotox inconclusive, Rab9 prom act 3.5µM
O=C(O/N=C(\c1ccccc1)c1ccccn1)c1ccc(Cl)c(Cl)c1	none
Cc1ccc(CN(Cc2ccco2)c2cnc(S(C)(=O)=O)nc2C(=O)Nc2ccc(Br)cc2)o1	none (no result: KinaseGlo FLuc, NPC1 prom act, ELG1 genotox, Rab9 prom act, SMN2 splice enh)
COc1ccc(F)cc1S(=O)(=O)n1cc(C)nc1-c1ccccc1	SMN2 splice enh 3.55µM
O=C(NCc1ccccn1)Nc1ccc(Br)cc1	none (no result: KinaseGlo FLuc, SMN2 splice enh)
Cc1c(O)cc2c(c1O)C(=O)CC(c1ccccc1)O2 (stereo not given)	none (no result: KinaseGlo FLuc, SMN2 splice enh)
FC(F)(F)c1ccccc1-n1c(-c2cnccn2)n[nH]c1=S	FLuc counter 16.9µM, ELG1 genotox inconclusive (no result: KinaseGlo FLuc, SMN2 splice enh)
O=C(Nc1ccc(Cl)cc1)Nc1cccc(C(=O)O)c1	NPC1 prom act 0.089µM, FLuc counter 0.067µM, Rab9 prom act 0.25µM (no result: SMN2 splice enh)
O=C1N=C(N2CCCCC2)S/C1=C/C1=Cc2ccccc2OC1	FLuc counter 2.4µM, ELG1 genotox inconclusive
CCn1c(SCC(=O)c2ccccc2)nnc1-c1cnccn1	NPC1 prom act inconclusive, FLuc counter 21µM, ELG1 genotox 16µM, Rab9 prom act inconclusive, SMN2 splice enh inconclusive
COc1ccc(/C=C/C2=Nc3ccccc3NC(C)(C)C2)cc1OC	FLuc counter 6.01µM, Rab9 prom act inconclusive (no result: KinaseGlo FLuc, SMN2 splice enh)
COc1ccc(NC(=O)CN(C)S(=O)(=O)c2ccc3nc(C)sc3c2)cc1	none (no result: KinaseGlo FLuc, NPC1 prom act, ELG1 genotox, Rab9 prom act, SMN2 splice enh)
COc1cc(Cl)c(C)cc1Nc1nc2ccccc2n2cnnc12	none (no result: KinaseGlo FLuc, NPC1 prom act, ELG1 genotox, Rab9 prom act)
COc1ccc2cc(/C(C)=N/NC(=O)C3CC3)ccc2c1	NPC1 prom act 2.5µM, FLuc counter 2.4µM, ELG1 genotox 18µM, Rab9 prom act 2.8µM, SMN2 splice enh 16µM
Cc1ccc(CNC(=O)Nc2ccccc2)cc1	NPC1 prom act inconclusive, FLuc counter 12µM, ELG1 genotox 9.2µM, Rab9 prom act 2.51µM, SMN2 splice enh 15.8µM
